Assay outcomes (PubChem)
Only some compounds are listed: those with a hit (about 2% of all), similar ones and a draw of the others.
ABHD5 PLIN5 PPI: inhibitors of human ABHD5-perilipin-5 interaction | actives 0.78% (n = 360,000) | Split G. princeps luciferase complementation, luminescence, 4 h | inhibition, % at 4 µM | AID 602281 | Q00G26+Q8WTS1;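 active means inhibition above the mean inhibition across every tested compound plus 3 SD, cut at about 22% in these data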
NOD2 RIPK2 PPI: inhibitors of human NOD2-RIPK2 interaction. O43353. CHO BLA complementation NOD2-RIPK2, CCF4 ratio. inhibition, % at 4.98 µM. actives 0.38% (n = 360,000). AID 624267; in the data active means inhibition above about 21%
Exocytosis inh: blocks lytic granule exocytosis. TALL-104 LAMP-1 surface exposure, flow cytometry; cells stimulated with thapsigargin and PMA. inhibition, % at 10 µM. actives 0.66% (n = 360,000). AID 651702;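 active means inhibition above about 55%, limit read from the data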
TLR4-MyD88 BLA: blocks binding of human TLR4 to MyD88; actives 0.18% (n = 200,000); AID 861; HeLa CL3-4 TLR4/MyD88 BLA complementation, FRET ratio; inhibition, % at 8.4 µM; in the data active means inhibition above about 25%
TLR9-MyD88 block: blocks human TLR9 binding to MyD88 | Q9NR96+Q99836 | CHO BLA complementation TLR9-MyD88, CCF4 FRET ratio | inhibition, % at 4.98 µM | actives 0.21% (n = 340,000);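 active means inhibition above the mean over all tested compounds plus 3 SD, cut at about 21% in these data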
Target sequence (Q99836 whole entry, looked up): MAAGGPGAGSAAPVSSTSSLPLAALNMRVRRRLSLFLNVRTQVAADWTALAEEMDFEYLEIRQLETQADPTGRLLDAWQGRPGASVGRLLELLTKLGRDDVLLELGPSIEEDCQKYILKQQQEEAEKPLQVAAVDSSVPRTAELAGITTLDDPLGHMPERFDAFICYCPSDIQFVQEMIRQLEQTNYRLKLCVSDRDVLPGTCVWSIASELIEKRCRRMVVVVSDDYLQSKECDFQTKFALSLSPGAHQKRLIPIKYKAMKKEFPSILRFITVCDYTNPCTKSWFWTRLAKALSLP
Target sequence (Q9NR96 whole entry, looked up): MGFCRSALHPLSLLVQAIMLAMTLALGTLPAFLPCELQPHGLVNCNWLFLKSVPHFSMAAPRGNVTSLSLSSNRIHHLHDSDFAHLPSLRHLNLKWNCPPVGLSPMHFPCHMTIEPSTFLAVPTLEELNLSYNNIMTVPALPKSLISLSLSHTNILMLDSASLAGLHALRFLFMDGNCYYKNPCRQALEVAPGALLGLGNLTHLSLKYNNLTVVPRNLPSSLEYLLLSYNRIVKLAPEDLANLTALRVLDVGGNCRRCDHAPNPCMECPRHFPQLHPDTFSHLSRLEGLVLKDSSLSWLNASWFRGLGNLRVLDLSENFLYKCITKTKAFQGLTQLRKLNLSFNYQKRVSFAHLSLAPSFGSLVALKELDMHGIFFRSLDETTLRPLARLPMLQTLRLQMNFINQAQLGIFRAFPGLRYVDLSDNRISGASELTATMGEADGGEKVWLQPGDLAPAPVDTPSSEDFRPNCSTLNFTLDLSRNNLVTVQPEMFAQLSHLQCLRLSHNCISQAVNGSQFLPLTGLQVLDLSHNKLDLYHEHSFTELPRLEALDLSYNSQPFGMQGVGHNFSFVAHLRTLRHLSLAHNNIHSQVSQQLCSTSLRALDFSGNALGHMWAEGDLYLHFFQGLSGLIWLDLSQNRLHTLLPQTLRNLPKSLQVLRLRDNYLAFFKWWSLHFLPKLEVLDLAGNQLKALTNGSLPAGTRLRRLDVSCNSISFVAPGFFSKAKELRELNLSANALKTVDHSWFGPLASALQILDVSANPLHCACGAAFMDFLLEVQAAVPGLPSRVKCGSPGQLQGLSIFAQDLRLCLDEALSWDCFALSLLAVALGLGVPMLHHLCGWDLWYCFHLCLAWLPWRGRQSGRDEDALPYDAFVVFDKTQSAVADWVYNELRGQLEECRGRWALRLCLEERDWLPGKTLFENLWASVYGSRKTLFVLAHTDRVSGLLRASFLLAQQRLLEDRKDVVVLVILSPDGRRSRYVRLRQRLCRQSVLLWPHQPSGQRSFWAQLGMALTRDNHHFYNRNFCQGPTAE
B2AR ag: human beta-2 adrenergic receptor agonism by FAP. P07550. Am2.2-beta2AR cells, FAP receptor internalization, flow cytometry. response, % (no concentration beside the values). actives 0.43% (n = 340,000). AID 504454;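 active means response above a set limit, near 3 SD of response in nonfluorescent compounds, cut at about 42% in these data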
Numbers stand for hits; i = inactive; nt = not tested or not shown.

SMILES	ABHD5 PLIN5 PPI	NOD2 RIPK2 PPI	Exocytosis inh	TLR4-MyD88 BLA	TLR9-MyD88 block	B2AR ag
CCOC(=O)Cn1c(COc2ccccc2OC)[n+](C)c2ccccc21	i	i	i	nt	nt	i
COc1ccc(C(=O)C2CCCN(C(=O)c3cccs3)C2)cc1F (configuration not stated)	i	i	i	i	i	i
CCOC(=O)/C(=C\c1ccc(OC(F)F)cc1)C1=Nn2c(nnc2-c2ccc(Cl)cc2)SC1	i	i	i	i	i	80.4
O=C(c1ccc2ccccc2c1)c1c[nH]cc1-c1ccccc1	i	i	i	i	i	i
COc1ccccc1C(=O)Nc1ccccc1N1CCCCC1	i	i	67	nt	i	i
COc1ccc(Cc2c(-c3ccco3)nc3ccc(Br)cn23)c(C)c1	42.6	i	i	nt	nt	nt
OC(c1ccccc1)c1nc(-c2cccc(C(F)(F)F)c2)cs1 (configuration not stated)	i	i	i	nt	nt	nt
CC(C)c1ccc(/C=C/c2[nH]c(=O)[nH]c(=O)c2[N+](=O)[O-])cc1	22	i	i	nt	i	i
O=C1/C(=C/Nc2cccc([N+](=O)[O-])c2)CCc2ccccc21	i	i	89	i	i	i
CC1(C(=O)NS(=O)(=O)C2CC2)CCCN(C(=O)c2cccc(Cl)c2)C1 (configuration not stated)	i	i	i	nt	nt	nt
Cc1cc(C)c2nc(Cl)c(CN(Cc3ccco3)C(=O)Nc3ccccc3C)cc2c1	i	i	i	i	i	42
CCc1ccc(NC(=O)C2CCCN2S(=O)(=O)c2ccc3c(c2)C(C)(C)C(=O)N3C)cc1 (configuration not stated)	i	i	i	nt	i	i
O=S1(=O)CC(N2CCCC2)CN1Cc1cn(Cc2ccccc2)nn1 (configuration not stated)	i	i	i	nt	nt	nt
Cc1cc(C)c2c(=O)n(CC(=O)NCCCN3CCOCC3)sc2n1	50	i	i	i	i	i
CN1C(=O)c2ccccc2Sc2ccc(NC(=O)NC3CC3)cc21	25.3	i	i	i	i	i
COc1ccc(-c2oc(=O)c3cc(OC)c(OC)cc3c2-c2ccc3c(c2)OCO3)cc1	i	i	i	nt	i	i
COc1ccc(Nc2cc(C)nc3ccc(OC)cc23)cc1	i	i	i	nt	i	i
CC(C)(C)C(=O)Nc1ccc(Sc2ccc([N+](=O)[O-])cc2)cc1	i	i	i	i	i	i
Cc1ccc(C)c(NC(=O)c2cc(-c3ccccc3)nn2-c2ccccc2)c1	i	i	i	i	i	i
O=C(CSc1ncccn1)NC1CCCC1	i	i	i	nt	i	nt
O=C(COc1ccc(Cl)cc1)Nc1ccc2c(c1)C(=O)NC2=O	i	i	i	nt	i	i
COc1ccc(S(=O)(=O)c2c(N)n(Cc3ccco3)c3nc4ccccc4nc23)cc1	24	i	i	i	i	i
COc1ccccc1-c1noc(CCCC(=O)N2CCOCC2)n1	i	i	i	nt	nt	i
COc1ccc([C@H]2[C@H](C(=O)OC(C)(C)C)N3N=Cc4ccccc4C3C23C(=O)c2ccccc2C3=O)cc1OC (some centres not stated)	i	i	63	i	i	i
COc1ccc(Cl)cc1C(=O)Nn1c(-c2cccs2)nc2ccccc2c1=O	i	i	i	i	i	67.8
SMILES	ABHD5 PLIN5 PPI	NOD2 RIPK2 PPI	Exocytosis inh	TLR4-MyD88 BLA	TLR9-MyD88 block	B2AR ag
Cc1nn(-c2ccccc2)c(C)c1/C=N/NC(=O)c1cc(-c2ccccc2)n[nH]1	i	i	i	i	i	68
O=C1CCC(/C=C/c2ccccc2)=NN1Cc1ccccc1Cl	i	i	i	i	i	43
CCOC(=O)N1CCN(C(=O)C[C@@H]2C[C@@]3(C(=O)OCC)CCCC=C3N(CCC3=CCCCC3)C2=O)CC1	i	i	i	nt	nt	nt
CC1=C(C(=O)N2CCCCCC2)CC(CC(=O)NCc2ccco2)C(=O)N1Cc1ccccc1 (configuration not stated)	i	i	i	nt	nt	nt
CC1(C(=O)Nc2ccc(Cl)cc2)Cc2c(-c3ccc(C(N)=O)cc3)ccnc2O1 (configuration not stated)	i	i	i	nt	nt	nt
Fc1ccc(C[n+]2csc3ccccc32)cc1	53.8	i	i	i	i	i
Cc1[nH]nc(N=CC2=C(O)CC(c3ccco3)CC2=O)c1-c1ccc(Cl)cc1 (configuration not stated)	i	i	98	i	i	i
